Values joined by “and” are separate entries in the source; they are usually repeats but may differ in a detail not shown here. Identical values can stand only once. Where a structure was tested more than once in an assay, its records may differ in their call. Active and inactive are the calls of the source. Rule for the calls: active = hit-call score of the fitted dose curve at least 0.9, where 1 is the maximum; inactive = score below 0.9.
Columns and labels:
[1] = ATG_E_Box_CIS: Attagene CIS-FACTORIAL HepG2 Assay for human Enhancer Box (E-box) (AID 2282936); details: HepG2 E-box cis-reporter transcription, actives raise or lower the signal
Procedure, shortened: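 Fluorescent reporter fragments separated by capillary electrophoresis gave the signal; mRNA came from HepG2 cells transfected with cis-element reporters and treated 24 h. Curves fitted bidirectionally relative to DMSO controls.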

[2] = ATG_M_61_CIS: Attagene CIS-FACTORIAL HepG2 Assay for M61 Transcription Factor (Internal Marker) (AID 2282937); details: HepG2 Attagene CIS-FACTORIAL M61 internal marker reporter; actives raise or lower the signal
Procedure, shortened: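 Multiplexed reporter mRNA assay, HepG2 human hepatoma cells, 24 h treatment. Signal: FAM-labelled, HpaI-digested RT-PCR fragments by CE. Fit: bidirectional, baseline DMSO.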

[3] = ATG_EGR_CIS: Attagene CIS-FACTORIAL HepG2 Assay for human Early Growth Response 1 (EGR1) (AID 2282938); details: HepG2 Attagene CIS-FACTORIAL EGR reporter mRNA; actives raise or lower the signal
Procedure, shortened: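 Multiplexed cis-reporter system in human hepatoma HepG2 cells, transiently transfected. Cells are dosed for 24 h; reporter transcripts are amplified, fluorescently tagged and sized by capillary electrophoresis, with DMSO as negative control.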

[4] = ATG_M_19_CIS: Attagene CIS-FACTORIAL HepG2 Assay for M19 Transcription Factor (Internal Marker) (AID 2282939); details: HepG2 Attagene CIS-FACTORIAL M19 internal marker reporter; actives raise or lower the signal
Procedure, shortened: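 Internal marker readout, fitted in both directions against DMSO, from HepG2 cells carrying transfected cis-element reporter constructs; RT-PCR and capillary electrophoresis of reporter mRNA after 24 h exposure.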

[5] = ATG_ERE_CIS: Attagene CIS-FACTORIAL HepG2 Assay for Estrogen Response Element (ERE) (AID 2282940); details: HepG2 ERE cis-reporter, Attagene RNA transcript; actives raise or lower the signal
Procedure, shortened: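 After 24 h compound treatment, RNA from transfected HepG2 cells was reverse-transcribed, reporter cDNA PCR-amplified, FAM-labelled, HpaI-cut and resolved by capillary electrophoresis. ERE-driven cis reporter transcripts reflect endogenous factors; gain or loss scored against DMSO.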

[6] = ATG_Ets_CIS: Attagene CIS-FACTORIAL HepG2 Assay for human Erythroblast Transformation Specific (ETS) (AID 2282941); details: HepG2 ETS cis-reporter transcription, actives raise or lower the signal
Procedure, shortened: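 RT-PCR/capillary electrophoresis fluorescence read-out of reporter mRNA; HepG2 transient multi-reporter transfection; 24 h compound exposure; gain or loss of signal fitted bidirectionally relative to DMSO.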

[7] = biological target: Hepatocyte nuclear factor 3-beta (Homo sapiens) (UniProt Q9Y261); assay: ATG_FoxA2_CIS: Attagene CIS-FACTORIAL HepG2 Assay for human Forkhead box A2 (FOXA2) (AID 2282942); details: HepG2 cis-reporter transcription factor activity, 24 h; actives raise or lower the signal
Procedure, shortened: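 Multiplexed cis-element reporter assay in transiently transfected HepG2. Twenty-four hours post-dosing, RNA was reverse-transcribed, amplified, FAM-labelled, HpaI-digested and separated by CE. Activity gain or loss relative to DMSO.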

[8] = ATG_GATA_CIS: Attagene CIS-FACTORIAL HepG2 Assay for human GATA Binding Protein (AID 2282944); details: HepG2 GATA cis-element reporter, Attagene multiplex mRNA; actives raise or lower the signal
Procedure, shortened: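 Reporter transcripts from a GATA cis-regulated unit, among multiplexed reporters in transfected HepG2 cells, were measured by RT-PCR with capillary electrophoresis after 24 h dosing. Induction or loss scored relative to DMSO.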

[9] = ATG_GLI_CIS: Attagene CIS-FACTORIAL HepG2 Assay for human Zinc Finger Protein GLI1 (AID 2282945); details: HepG2, Attagene cis-factorial reporter mRNA, GLI element; actives raise or lower the signal
Procedure, shortened: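 Bidirectional curve fits relative to DMSO, using reporter mRNA levels from RT-PCR plus capillary electrophoresis. Cells were HepG2 transiently carrying cis-regulated reporter constructs, harvested 24 h after dosing.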

[10] = biological target: Bile acid receptor (Homo sapiens) (UniProt Q96RI1); assay: ATG_IR1_CIS: Attagene CIS-FACTORIAL HepG2 Assay for human Nuclear Receptor Subfamily 1 Group H Member 4 (NR1H4), IR1 submotif (AID 2282946); details: IR1 reporter transcription, actives raise or lower the signal
Procedure, shortened: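 HepG2 cells transiently transfected with multiplexed cis-element reporter units read endogenous transcription factor activity. After 24 h compound exposure, reporter mRNA was quantified by RT-PCR, fluorescent labelling, HpaI digestion and capillary electrophoresis; bidirectional fitting versus DMSO baseline.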

[11] = ATG_GRE_CIS: Attagene CIS-FACTORIAL HepG2 Assay for human Glucocorticoid Response Elements (GRE) (AID 2282947); details: HepG2 GRE cis-reporter, Attagene multiplex mRNA; actives raise or lower the signal
Procedure, shortened: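 Multiplexed cis-reporter mRNA induction, HepG2, 24 h post-dose. RT-PCR, FAM-labelled, HpaI-digested amplicons by CE. Bidirectional fit vs DMSO.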

[12] = ATG_M_32_CIS: Attagene CIS-FACTORIAL HepG2 Assay for M32 Transcription Factor (Internal Marker) (AID 2282949); details: HepG2 Attagene cis-factorial M32 reporter, mRNA; actives raise or lower the signal;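 note: background control marker of the multiplexed CIS panel rather than a real target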
Procedure, shortened: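 Transient MRTU transfection of HepG2; 24 h compound treatment; TriZol RNA, oligo(dT) RT, reporter PCR, 6-FAM primer extension, HpaI cut, CE. Gain/loss of signal vs DMSO.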

[13] = biological target: Hypoxia-inducible factor 1-alpha (Homo sapiens) (UniProt Q16665); assay: ATG_HIF1a_CIS: Attagene CIS-FACTORIAL HepG2 Assay for human Hypoxia Inducible Factor 1 (HIF1A) (AID 2282951); details: HepG2 Attagene cis-factorial HIF1a reporter transcription; actives raise or lower the signal
Procedure, shortened: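 Cis-element reporter constructs were transiently transfected into HepG2 cells, which were treated for 24 h; reporter RNA was reverse-transcribed, amplified, labelled and resolved by capillary electrophoresis.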

[14] = biological target: Hepatocyte nuclear factor 6 (Homo sapiens) (UniProt Q9UBC0); assay: ATG_HNF6_CIS: Attagene CIS-FACTORIAL HepG2 Assay for human Hepatocyte Nuclear Factor 6 (HNF6) (AID 2282952); details: HepG2 Attagene cis-factorial HNF6 reporter transcription; actives raise or lower the signal
Procedure, shortened: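 Activity values derive from bidirectional fitting against DMSO of reporter mRNA levels, measured by capillary electrophoresis of labelled RT-PCR products from HepG2 cells exposed 24 h.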

[15] = biological target: Heat shock factor protein 1 (Homo sapiens) (UniProt Q00613); assay: ATG_HSE_CIS: Attagene CIS-FACTORIAL HepG2 Assay for human Heat Shock Transcription Factor 1 (HSE) (AID 2282953); details: HepG2 HSE cis-reporter, Attagene RNA transcription; actives raise or lower the signal
Procedure, shortened: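 Endogenous transcription factor activity in transiently transfected HepG2, read as reporter mRNA by RT-PCR with fluorescent capillary electrophoresis after 24 h. Gain or loss of signal fitted versus DMSO baseline.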

[16] = ATG_MRE_CIS: Attagene CIS-FACTORIAL HepG2 Assay for human Metal Responsive Element (MRE) (AID 2282954); details: HepG2 MRE cis-reporter transcription, Attagene multiplex; actives raise or lower the signal
Procedure, shortened: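 Multiplexed cis-reporter assay in human HepG2 liver cells, 24 h incubation with test chemical. Reporter transcripts measured by RT-PCR and capillary electrophoresis; values from bidirectional curve fitting versus DMSO.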

[17] = ATG_PBREM_CIS: Attagene CIS-FACTORIAL HepG2 Assay for human Phenobarbital-responsive Enhancer Module (PBREM) (AID 2282955); details: HepG2 PBREM cis-reporter, Attagene multiplexed transcription; actives raise or lower the signal
Procedure, shortened: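 Multiplexed cis-reporter readout in human hepatoma HepG2 cells; PBREM-regulated transcript quantified after 24 h exposure by fluorescent RT-PCR fragment analysis. Signal changes up or down fitted relative to DMSO.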

[18] = ATG_FoxO_CIS: Attagene CIS-FACTORIAL HepG2 Assay for human Forkhead box O (FoxO) (AID 2282943); details: HepG2 Attagene cis-reporter, FoxO element, mRNA; actives raise or lower the signal
Procedure, shortened: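 Endogenous transcription factor activity read from multiplexed cis-promoter reporter transcripts in transiently transfected HepG2, 24 h after dosing. Reporter RNA measured via RT-PCR plus capillary electrophoresis of FAM-labeled products; gain or loss relative to DMSO.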

[19] = ATG_ISRE_CIS: Attagene CIS-FACTORIAL HepG2 Assay for human Interferon Regulatory Factor 1 (IRF1) binding to an Interferon-Stimulated Response Element (ISRE) (AID 2282948); details: HepG2 ISRE cis-reporter (Attagene), mRNA transcription readout; actives raise or lower the signal
Procedure, shortened: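 Read-out: fluorescent RT-PCR products resolved by capillary electrophoresis, reporting endogenous transcription factor activity via ISRE-driven reporter mRNA in transfected HepG2 cells dosed for 24 h; gain or loss fitted relative to DMSO.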

[20] = ATG_M_06_CIS: Attagene CIS-FACTORIAL HepG2 Assay for M06 Transcription Factor (Internal Marker) (AID 2282950); details: HepG2 Attagene CIS-FACTORIAL M06 internal marker reporter; actives raise or lower the signal
Procedure, shortened: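 Serves as a background control readout. Transfected HepG2 exposed to compounds for 24 h, then reporter transcripts quantified by fluorescent RT-PCR and capillary electrophoresis. Both directions fitted against DMSO baseline.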

Chain of Heat shock factor protein 1 (Homo sapiens) (Q00613 whole entry, looked up): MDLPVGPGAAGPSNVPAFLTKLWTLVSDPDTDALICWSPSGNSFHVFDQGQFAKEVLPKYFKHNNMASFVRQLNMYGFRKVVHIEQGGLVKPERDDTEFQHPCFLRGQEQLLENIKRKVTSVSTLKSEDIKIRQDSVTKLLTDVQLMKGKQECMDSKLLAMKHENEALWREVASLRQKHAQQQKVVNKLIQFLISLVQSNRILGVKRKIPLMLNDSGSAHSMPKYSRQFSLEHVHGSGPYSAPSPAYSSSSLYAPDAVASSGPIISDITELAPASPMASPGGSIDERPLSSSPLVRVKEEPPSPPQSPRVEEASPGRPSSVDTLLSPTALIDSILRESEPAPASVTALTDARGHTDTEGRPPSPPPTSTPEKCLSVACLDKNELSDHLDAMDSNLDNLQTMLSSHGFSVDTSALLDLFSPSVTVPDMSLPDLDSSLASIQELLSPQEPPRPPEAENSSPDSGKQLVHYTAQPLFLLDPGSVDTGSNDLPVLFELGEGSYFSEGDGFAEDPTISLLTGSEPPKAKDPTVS
Chain of Hypoxia-inducible factor 1-alpha (Homo sapiens) (Q16665 whole entry, looked up): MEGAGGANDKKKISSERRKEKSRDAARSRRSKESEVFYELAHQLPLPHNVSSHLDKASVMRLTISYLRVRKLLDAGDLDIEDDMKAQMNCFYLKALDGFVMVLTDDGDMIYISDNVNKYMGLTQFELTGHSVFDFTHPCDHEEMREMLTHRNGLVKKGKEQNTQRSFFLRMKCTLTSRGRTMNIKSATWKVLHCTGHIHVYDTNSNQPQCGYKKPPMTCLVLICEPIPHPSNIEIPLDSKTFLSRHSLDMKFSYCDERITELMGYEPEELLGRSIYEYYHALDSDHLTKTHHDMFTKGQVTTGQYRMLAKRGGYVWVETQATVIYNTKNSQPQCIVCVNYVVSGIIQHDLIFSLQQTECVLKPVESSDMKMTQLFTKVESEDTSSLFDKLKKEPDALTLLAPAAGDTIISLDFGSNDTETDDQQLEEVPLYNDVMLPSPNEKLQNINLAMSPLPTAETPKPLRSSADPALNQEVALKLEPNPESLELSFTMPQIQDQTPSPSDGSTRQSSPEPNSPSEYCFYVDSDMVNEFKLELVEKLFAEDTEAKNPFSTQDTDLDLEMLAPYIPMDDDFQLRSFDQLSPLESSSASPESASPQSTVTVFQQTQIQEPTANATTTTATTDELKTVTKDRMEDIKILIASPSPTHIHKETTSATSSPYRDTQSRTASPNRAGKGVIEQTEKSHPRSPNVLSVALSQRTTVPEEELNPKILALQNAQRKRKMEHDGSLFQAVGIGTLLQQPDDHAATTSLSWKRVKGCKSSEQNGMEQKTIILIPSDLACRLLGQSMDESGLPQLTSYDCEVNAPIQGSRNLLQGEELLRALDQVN
Chain of Bile acid receptor (Homo sapiens) (Q96RI1 whole entry, looked up): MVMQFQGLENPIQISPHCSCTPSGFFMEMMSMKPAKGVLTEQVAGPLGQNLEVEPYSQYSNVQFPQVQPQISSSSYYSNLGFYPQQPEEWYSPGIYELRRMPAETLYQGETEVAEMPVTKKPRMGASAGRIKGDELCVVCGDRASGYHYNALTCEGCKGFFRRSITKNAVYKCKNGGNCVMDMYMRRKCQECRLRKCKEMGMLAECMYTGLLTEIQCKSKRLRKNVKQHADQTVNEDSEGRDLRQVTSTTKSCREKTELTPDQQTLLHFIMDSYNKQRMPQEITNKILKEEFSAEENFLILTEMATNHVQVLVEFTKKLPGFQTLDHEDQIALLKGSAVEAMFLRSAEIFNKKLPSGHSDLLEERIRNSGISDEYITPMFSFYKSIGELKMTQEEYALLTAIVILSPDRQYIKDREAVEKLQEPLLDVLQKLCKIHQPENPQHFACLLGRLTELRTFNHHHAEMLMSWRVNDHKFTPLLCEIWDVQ
Chain of Hepatocyte nuclear factor 3-beta (Homo sapiens) (Q9Y261 whole entry, looked up): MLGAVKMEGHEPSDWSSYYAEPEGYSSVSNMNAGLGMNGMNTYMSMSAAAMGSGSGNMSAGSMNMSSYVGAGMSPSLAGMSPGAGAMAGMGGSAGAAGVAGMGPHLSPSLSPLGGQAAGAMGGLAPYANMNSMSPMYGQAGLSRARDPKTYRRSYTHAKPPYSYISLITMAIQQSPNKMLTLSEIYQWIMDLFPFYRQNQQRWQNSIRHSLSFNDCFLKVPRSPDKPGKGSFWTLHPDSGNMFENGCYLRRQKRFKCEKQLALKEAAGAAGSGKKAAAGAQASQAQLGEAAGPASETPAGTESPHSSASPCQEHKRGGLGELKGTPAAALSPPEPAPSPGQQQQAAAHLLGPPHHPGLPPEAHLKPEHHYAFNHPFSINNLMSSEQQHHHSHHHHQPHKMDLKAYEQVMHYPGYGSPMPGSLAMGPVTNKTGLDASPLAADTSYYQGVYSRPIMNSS
Chain of Hepatocyte nuclear factor 6 (Homo sapiens) (Q9UBC0 whole entry, looked up): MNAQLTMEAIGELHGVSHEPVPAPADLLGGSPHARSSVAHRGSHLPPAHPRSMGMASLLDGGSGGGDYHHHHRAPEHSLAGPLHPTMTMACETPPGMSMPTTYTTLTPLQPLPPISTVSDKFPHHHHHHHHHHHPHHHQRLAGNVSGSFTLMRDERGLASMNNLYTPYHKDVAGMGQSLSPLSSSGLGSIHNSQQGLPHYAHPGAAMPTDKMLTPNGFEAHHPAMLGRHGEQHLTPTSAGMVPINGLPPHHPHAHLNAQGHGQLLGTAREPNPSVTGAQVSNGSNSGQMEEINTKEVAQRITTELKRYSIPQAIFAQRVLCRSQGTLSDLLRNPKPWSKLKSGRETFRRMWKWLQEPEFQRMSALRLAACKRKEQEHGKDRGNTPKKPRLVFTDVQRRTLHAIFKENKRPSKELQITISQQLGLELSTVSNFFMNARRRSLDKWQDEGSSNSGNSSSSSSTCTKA

Oc1c(Cl)c(Cl)c(Cl)c(Cl)c1Cl
AC50 [1]: 67.8 µM (active)
outcome [1]: inactive
outcome [2]: inactive
AC50 [3]: 29.4 µM (active) and 11.2 µM (active)
outcome [3]: inactive
outcome [4]: inactive
AC50 [5]: 13.4 µM (active)
outcome [5]: inactive
AC50 [6]: 21.5 µM (active)
outcome [6]: inactive
outcome [7]: inactive
outcome [8]: inactive
AC50 [9]: 82 µM (active)
outcome [9]: inactive
outcome [10]: inactive
outcome [11]: inactive
outcome [12]: inactive
AC50 [13]: 3.43 µM (active) and 20.6 µM (active)
outcome [13]: inactive
AC50 [14]: 25.9 µM (active)
outcome [14]: inactive
AC50 [15]: 31.5 µM (active) and 75.4 µM (active) and 142 µM (active)
AC50 [16]: 50 µM (active) and 40.9 µM (active) and 78.8 µM (active)
AC50 [17]: 18.1 µM (active) and 7.11 µM (active)
outcome [17]: inactive

CCCCCCCCOC(=O)c1ccccc1C(=O)OCCCCCCCC
outcome [1]: inactive
outcome [2]: inactive
outcome [3]: inactive
outcome [4]: inactive
outcome [5]: inactive
outcome [6]: inactive
outcome [7]: inactive
outcome [18]: inactive
outcome [8]: inactive
outcome [9]: inactive
outcome [10]: inactive
outcome [19]: inactive
outcome [12]: inactive
outcome [20]: inactive
AC50 [13]: 40.1 µM (active)
outcome [14]: inactive
outcome [15]: inactive
outcome [16]: inactive
outcome [17]: inactive

CC(C)(c1ccccc1)c1ccc(O)cc1
outcome [1]: inactive
outcome [2]: inactive
AC50 [3]: 48.7 µM (active)
outcome [3]: inactive
outcome [4]: inactive
AC50 [5]: 435 nM (active) [middle of 4 runs]
outcome [6]: inactive
outcome [7]: inactive
outcome [18]: inactive
AC50 [8]: 52.1 µM (active)
outcome [8]: inactive
AC50 [9]: 55.4 µM (active)
outcome [9]: inactive
AC50 [10]: 33.4 µM (active)
outcome [10]: inactive
AC50 [11]: 51.3 µM (active)
outcome [11]: inactive
outcome [12]: inactive
AC50 [13]: 52.5 µM (active) and 12.7 µM (active)
outcome [13]: inactive
outcome [14]: inactive
AC50 [15]: 54.7 µM (active)
outcome [15]: inactive
AC50 [16]: 33.4 µM (active) and 52.1 µM (active) and 43.1 µM (active)
outcome [16]: inactive
AC50 [17]: 33.4 µM (active)
outcome [17]: inactive

Cc1cc2c3c(c1)C(c1ccccc1)=N[C@@H](NC(=O)c1ccncc1)C(=O)N3CC2
outcome [1]: inactive
outcome [2]: inactive
AC50 [3]: 42.8 µM (active)
outcome [4]: inactive
outcome [5]: inactive
AC50 [6]: 153 µM (active)
outcome [7]: inactive
outcome [18]: inactive
outcome [8]: inactive
outcome [9]: inactive
outcome [10]: inactive
outcome [12]: inactive
AC50 [13]: 72.4 µM (active)
outcome [14]: inactive
outcome [15]: inactive
AC50 [16]: 77.1 µM (active)
AC50 [17]: 3.47 µM (active)

Clc1ccc(C(c2ccccc2Cl)C(Cl)(Cl)Cl)cc1 (centres undefined)
outcome [1]: inactive
outcome [2]: inactive
outcome [3]: inactive
outcome [4]: inactive
AC50 [5]: 874 nM (active) [middle of 4 runs]
outcome [6]: inactive
AC50 [7]: 135 µM (active)
outcome [7]: inactive
outcome [8]: inactive
outcome [9]: inactive
outcome [11]: inactive
outcome [12]: inactive
outcome [20]: inactive
AC50 [13]: 18.4 µM (active)
outcome [13]: inactive
outcome [14]: inactive
AC50 [15]: 50.7 µM (active) and 94.6 µM (active)
outcome [15]: inactive
AC50 [16]: 70.5 µM (active) and 36.9 µM (active)
outcome [16]: inactive
outcome [17]: inactive

— PubChem BioAssay (EPA / NIEHS)
